Only some compounds are listed: those with a hit (about 9% of all), similar ones and a draw of the others.
G9a inh: blocks human histone lysine methyltransferase G9a; G9a H3K9 monomethylation, AlphaScreen, 2 h; Potency, µM (series often up to 102 µM), for the others: top-dose activity, negative = inhibition, actives largely listed as inhibitors; actives 8.8% (n = 350,000); AID 504332; further: on the % scale 0 is the no-effect control and ±100 the full control effect; nearly all actives have a fitted effect of over 75% in size
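Step 1: enzyme (final 20 nM) with compound, 15 min RT. Step 2: substrate peptide 500 nM and SAM 20 uM, 2 h RT. Step 3: anti-H3K9me1 antibody and AlphaScreen beads, 10 min, then plate read.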
BAZ2B block: inhibitors of human BAZ2B bromodomain; Q9UIF8; AlphaScreen BAZ2B-H3K14Ac peptide displacement; Potency, µM (titrated, usually from 114 µM), without a hit: top-dose activity change, negative = inhibition, actives largely listed as inhibitors; AID 504333; actives 4.4% (n = 360,000); further: on the % scale 0 is the no-effect control and ±100 the full control effect; nearly all actives have a fitted effect of over 60% in size
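Compounds, titrated to a top concentration of 110 uM, were incubated 30 min at room temperature with preformed BAZ2B/acetyl-K14 H3 peptide complex (50 nM each). Proximity signal was measured by AlphaScreen after 20 min with beads.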
JMJD2A Tudor inh: inhibitors of human JMJD2A Tudor domain. O75164. AlphaScreen JMJD2A-Tudor / H3K4me3 peptide binding. Potency, µM (top dose mostly 114 µM), for the others: at the top dose activity change, negative = inhibition, hits mostly inhibitors. actives 4.4% (n = 390,000); further: on the % scale 0 is the no-effect control and ±100 the full control effect; nearly all actives have a fitted effect of over 50% in size
HP1b chromo inh: inhibitors of HP1-beta chromodomain binding to methylated histone tails | P83916 | AlphaScreen HP1-beta / biotin-H3K9me3 peptide binding | Potency, µM (top dose mostly 114 µM), inactives show at the highest dose activity change, negative = inhibition, usual class: inhibitors | actives 0.56% (n = 390,000) | AID 540317; further: nearly all actives have a fitted effect of over 70% in size
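AlphaScreen: HP1-beta (50 nM) preformed 30 min with biotin-H3(1-18)K9me3 peptide (50 nM) in PBS pH 7.4, 0.01% Tween-20. Compound added for 30 min at RT, then streptavidin donor/nickel chelate acceptor beads (10 ug/mL) for 30 min.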
ALOX12 inh: blocks human arachidonate 12S-lipoxygenase | P18054 | purified 12hLO, xylenol orange hydroperoxide absorbance | Potency, µM (top dose mostly 108 µM), inactives show top-dose activity change, negative = inhibition, most hits filed as inhibitors | actives 1.1% (n = 580,000); further: on the % scale 0 is the no-effect control and ±100 the full control effect
Target sequence (P18054 whole entry, looked up): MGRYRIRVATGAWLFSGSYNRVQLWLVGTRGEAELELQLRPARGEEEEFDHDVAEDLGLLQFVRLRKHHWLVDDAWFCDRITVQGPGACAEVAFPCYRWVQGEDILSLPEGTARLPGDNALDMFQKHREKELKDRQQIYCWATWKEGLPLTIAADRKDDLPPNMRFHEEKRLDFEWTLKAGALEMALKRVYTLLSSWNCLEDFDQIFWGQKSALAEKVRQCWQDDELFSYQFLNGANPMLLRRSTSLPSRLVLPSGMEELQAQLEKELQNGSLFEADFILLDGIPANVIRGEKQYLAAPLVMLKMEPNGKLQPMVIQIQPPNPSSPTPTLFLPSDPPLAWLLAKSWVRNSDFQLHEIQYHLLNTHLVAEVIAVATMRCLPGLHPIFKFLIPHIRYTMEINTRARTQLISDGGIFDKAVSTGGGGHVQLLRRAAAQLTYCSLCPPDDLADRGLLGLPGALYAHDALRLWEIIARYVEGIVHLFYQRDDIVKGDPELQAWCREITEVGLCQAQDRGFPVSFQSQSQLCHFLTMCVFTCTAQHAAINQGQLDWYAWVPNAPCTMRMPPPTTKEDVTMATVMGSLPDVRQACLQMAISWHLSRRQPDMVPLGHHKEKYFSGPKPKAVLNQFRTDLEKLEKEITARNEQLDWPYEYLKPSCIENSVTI
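Purified human 12hLO (150 nM final) in 25 mM Hepes, 0.01% Triton X-100, pH 7.0 was preincubated 15 min at room temperature with compound. Then 40 uM arachidonic acid was added, 30 min. Hydroperoxide was read by Fe-XO absorbance ratio 573/405 nm.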
PLK1 PBD block: PLK1 (human) polo-box domain binding inhibition; P53350; Plk1 PBD binding of FITC phosphopeptide, fluorescence polarization; Potency, µM, without a hit: max response, negative = inhibition, usual class: inhibitors; actives 2.8% (n = 360,000); further: series mostly up to about 57 µM; on the % scale 0 is the no-effect control and ±100 the full control effect; nearly all actives have a fitted effect of over 65% in size
* marks the source's active call; other numbers are inactive results; ? = inconclusive; · = no result given; ! = a repeat was not active; [ ] = remark or other dose. The call rests on the fitted dose curve; in most records, active means well fitted curve in the direction sought with a large enough effect; inconclusive means small, poorly fitted or top-dose-only effect, or another doubt; inactive means no such curve, though single readings can be large; an effect the other way counts as inactive or inconclusive. Potency means the concentration at half of the fitted maximal effect.

SMILES | G9a inh | BAZ2B block | JMJD2A Tudor inh | HP1b chromo inh | ALOX12 inh | PLK1 PBD block
O=C1COc2ccc(OCc3cncs3)nc2CN1CCOc1ccccc1 | · | · | · | · | 8%[176 µM] | ·
Cc1ccc(C)c(S(=O)(=O)N2[C@@H]3CC[C@@H](C3)[C@H]2c2nc3c(OCC4CCOCC4)cccc3[nH]2)c1 | · | · | · | · | 7% | ·
O=C(Cn1nc2c(cc1=O)CCCCC2)Nc1ccc(Cl)cc1 | · | · | · | · | 0% | ·
CC(C)n1nnnc1C(c1ccc(F)cc1)N1CCN(C2CCCC2)CC1 (stereo not given) | 79µM* | ? | -21%[11.4 µM] | 51% | ? | ?
CN1CCCN(C(=O)c2ccc(F)cc2)c2ccccc21 | · | · | · | · | 14% | ·
CC1=NOC(=O)/C1=C\c1ccc2c(c1)OCO2 | ? | ? | -2% | 25% | ? | 2.4µM*
COc1ccccc1C1CC(=O)Oc2cc3c(cc21)OCO3 (stereo not given) | 35µM* | · | · | · | · | ·
CCC(C)c1ccc(S(=O)(=O)N2CCN(C(C)CC(=O)O)CC2)cc1 (stereo not given) | 7.1µM* | · | 3.5µM* | -27% | -6% | 0%
COc1ccc2cc[nH]c2c1 | 25%[59 µM] | ? | ? | -23% | -11% | 21µM*
COC(=O)C1=CN(c2ccc(OC)cc2)C=C(C(=O)OC)C1c1ccc(C)c([N+](=O)[O-])c1 | -3%[59 µM] | -34% | ? | -7% | -29% | -5%
O=c1[nH]n(-c2ccccc2)c(=O)c2ccccc12 | 3% | 12% | -19% | 4% | 3% | -9%
COc1cc(NC(=O)c2cccc(Cl)c2)c(OC)cc1NC(=O)CN1CCCCC1 | · | -1% | ? | ? | 19% | 30µM*
O=C(N=C1SC2CS(=O)(=O)CC2N1c1c(Cl)cccc1Cl)C1CC1 (stereo not given) | 12% | -13% | -15% | 15% | 10% | -17%
CCc1nnc(NS(=O)(=O)c2ccc(NC(=S)NC(=O)/C=C/c3ccc(F)cc3)cc2)s1 | 89µM* | 50µM* | 56µM* | ? | 10µM* | 17µM*
O=C(CSCc1ccccc1)Nc1cccc(F)c1 | 9%[59 µM] | 4% | 45µM* | 22% | -19% | 3.4µM*
Fc1ccc(-c2cnc([C@@H]3COCCN3Cc3ncc[nH]3)[nH]2)cc1 | · | · | · | · | 95%[176 µM] | ·
N#CC1(NC(=O)Cn2cc(C(F)(F)F)cc(Cl)c2=O)CCCCC1 | -7% | 5% | -12% | 25% | -20% | 0%
OC(COC(c1ccccc1)c1ccccc1)CN1CCN(c2cccc(Cl)c2)CC1 (stereo not given) | -23% | -13% | -28% | 30% | -14% | 2%
CC(=O)N1N=C(c2ccc(Br)cc2)CC1c1cccc([N+](=O)[O-])c1 (stereo not given) | · | · | · | · | -8% | -8%
COCCn1c(=O)n([C@H]2CCCN(C(=O)c3ccn[nH]3)C2)c2ncccc21 | · | · | · | · | 5% | ·
CCC(CO)Oc1cc(NCc2cccnc2)c2ncn(C(C)C)c2c1 (stereo not given) | · | · | 79µM* | 10% | -12% | -12%
COc1cccc(C(=O)Nc2ccncc2)c1OC | -20% | -22% | 1% | 24% | -14% | 2%
Cc1ccc(N2C(=O)[C@@H]3[C@H](C2=O)C2CCCN2[C@@H]3C(=O)c2ccccc2)cc1 (stereo not given in full) | -2%[2.33 µM] | ? | 56µM* | 12% | 45µM* | -15%
COC(=O)C1=CC(C(=O)c2cccs2)=NN(c2ccc(OC)cc2)C1C(=O)OC (stereo not given) | 13µM* | 8.9µM* | 25µM* | ? | 1% | -8%
CCSc1oc(-c2ccc(F)cc2)nc1S(=O)(=O)c1ccc(C)cc1 | 18µM* | 3% | 8% | 78% | 40µM*! | ·
SMILES | G9a inh | BAZ2B block | JMJD2A Tudor inh | HP1b chromo inh | ALOX12 inh | PLK1 PBD block
O=C(CC1CCCCC1)c1c(O)c2ccccc2oc1=O | -12%[12.7 µM] | 1% | 16% | 26% | 0% | -16%
COc1ccc(N(C(=O)Cn2nnc(-c3ccc(F)cc3)n2)C(C)C(=O)NC2CCCC2)cc1OC (stereo not given) | 0% | 0% | -13% | 20% | 0% | -6%
COc1ccc(OC)c(CN2CCN(C/C=C/c3ccccc3)CC2)c1 | · | · | · | · | 0% | ·
O=C(Cc1ccccc1F)NCc1cccnc1N1CCCCC1 | · | · | · | · | 53% | ·
Clc1ccccc1OCCCCN1CCCCC1 | · | ? | 28µM* | ? | ? | -10%
Cc1ccc(C)c(NC(=O)Cn2ccn3nc4c(c3c2=O)CCCCC4)c1 | · | · | · | · | -25% | ·
CNc1nc2cccnc2s1 | 19% | -2% | -11% | 39% | 31% | -8%
COc1ccccc1Oc1nc2c(c(=O)n(C)c(=O)n2C)n1Cc1cccc(Br)c1 | ? | -39% | -20% | 22% | -4% | ·
c1ccc2nc3c(cc2c1)CCCCC3 | · | -3% | -31%[11.4 µM] | 7% | 2% | 3.4µM*
COc1ccc(-c2nc(CS(=O)Cc3ccccc3C)cs2)c(OC)c1 (stereo not given) | · | · | · | · | 40% | ·
CC(C)(C)Nc1nc(-c2ccc3c(c2)CCN3C(=O)C2CC2)cs1 | 40µM* | ? | ? | ? | -29% | ?
COc1ccc(NS(=O)(=O)c2ccc(OC)c(N(C)S(=O)(=O)c3ccc(Cl)cc3)c2)cc1 | 50µM* | -38% | -26% | -17% | -3% | -20%
COc1ccc(-c2nc(CN3CCN(C(=O)c4ccco4)CC3)c(C)o2)cc1OC | 56µM* | 14%[57.1 µM] | -19% | 19% | 1% | -19%
COC(=O)CC1C(=O)NCCN1C(=O)c1ccc2oc(C(C)C)nc2c1 (stereo not given) | 3% | 6% | ? | 7% | 0% | 30µM*
CCc1ccc(C(=O)NNc2cc(Cl)cc(Cl)c2)cc1 | · | -4% | -16% | 20% | ? | -16%
c1csc(Cc2nn3c(-c4ccncc4)nnc3s2)c1 | 13µM* | ? | ? | 45% | -15% | -1%
CCOC(=O)c1c(NC(=O)CSc2nc3cccnc3n2C)sc(C(C)=O)c1C | 0%[2.33 µM] | 6% | -15% | 30% | · | 11%
Nc1nc(=S)n(-c2ccccc2)[nH]1 | 10µM* | ? | 3.5µM* | ? | ? | 24µM*
NC(=S)N/N=C/c1cccc(Br)c1 | 4%[12.7 µM] | -11% | -20% | 7% | ? | -16%

Screens as filed in PubChem.
